Assay results taken from PubChem BioAssay (NCATS).
Records with an inconclusive call do not appear. Entries that show only a call come without a potency. The source made the active and inactive calls. The call rests on the fitted dose curve.

Experiment: Primary qHTS for inhibitors of MERS-S pseudo-typed particle cell entry (AID 1479149); further: nearly all actives have a fitted effect of over 60% in size
Details: MERS-S pseudotyped particle entry, luciferase; series mostly up to 57.1 µM
Potency means the concentration at half of the fitted maximal effect.

Row | SMILES | Potency | outcome
1 | CCC(c1ccccc1)c1c(O)c2ccccc2oc1=O (stereo unspecified) | inactive | 
2 | CCCCC(=O)N(Cc1ccc(-c2ccccc2-c2nn[nH]n2)cc1)[C@H](C(=O)O)C(C)C | inactive | 
3 | C=C1c2c(Cl)ccc(O)c2C(O)=C2C(=O)[C@@]3(O)C(O)=C(C(N)=O)C(=O)[C@@H](N(C)C)[C@@H]3[C@@H](O)[C@H]12 | 20 µM (active) | 
4 | CC1CCCC(C)N1C(=S)Nc1cccc(C(F)(F)F)c1 (stereo unspecified) | inactive | 
5 | CCCCCCC(=O)O[C@H]1CC[C@H]2[C@@H]3CCc4cc(O)ccc4[C@H]3CC[C@]12C | inactive | 
6 | CC(=O)Nc1c(I)c(C(=O)N[C@H]2C(O)O[C@H](CO)[C@@H](O)[C@@H]2O)c(I)c(N(C)C(C)=O)c1I (stereo partly specified) | inactive | 
7 | Cn1nnnc1SCC1=C(C(=O)O)N2C(=O)[C@@H](NC(=O)[C@H](OC=O)c3ccccc3)[C@H]2SC1 | inactive | 
8 | O=C(Nc1ccc(O)cc1)c1ccccc1O | inactive | 
9 | CN(C)CCC(O)(c1ccccc1)c1ccccc1Cl (stereo unspecified) | inactive | 
10 | CCCOc1cc(N)ccc1C(=O)OCCN(CC)CC | inactive | 
11 | NC(=O)c1ccc[n+]([C@@H]2O[C@H](COP(=O)([O-])OP(=O)(O)OC[C@H]3O[C@@H](n4cnc5c(N)ncnc54)[C@H](O)[C@@H]3O)[C@@H](O)[C@H]2O)c1 | inactive | 
12 | O=C(c1ccc(F)c(F)c1Nc1ccc(I)cc1F)N1CC(O)([C@@H]2CCCCN2)C1 | inactive | 
13 | Cc1ncc(COP(=O)(O)O)c(CN)c1O | inactive | 
14 | CN1N=C2CCN(C(=O)[C@H](COCc3ccccc3)NC(=O)C(C)(C)N)C[C@]2(Cc2ccccc2)C1=O | inactive | 
15 | NC(N)=NCC1COC2(CCCCC2)O1 (stereo unspecified) | inactive | 
16 | C[N+]1(C)CCN(CC(O)(c2ccccc2)C2CCCCC2)CC1 (stereo unspecified) | inactive | 
17 | CCC(C)C(C(=O)OCC[N+](C)(CC)CC)c1ccccc1 (stereo unspecified) | inactive | 
18 | CC(=O)Oc1c(C)cc(OCC(O)CNC(C)C)c(C)c1C (stereo unspecified) | inactive | 

Row | SMILES | Potency | outcome
19 | CC(=O)N(CC(C)C(=O)O)c1c(I)cc(I)c(N)c1I (stereo unspecified) | inactive | 
20 | C[C@H](Cc1cc2c(c(C(N)=O)c1)N(CCCO)CC2)NCCOc1ccccc1OCC(F)(F)F | inactive | 
21 | FCOC(C(F)(F)F)C(F)(F)F | inactive | 
22 | N=C(N)c1ccc(/C=C/c2ccc(C(=N)N)cc2O)cc1 | inactive | 
23 | C#C[C@]1(OC(C)=O)CC[C@H]2[C@@H]3CCC4=CC(=O)CC[C@@H]4[C@H]3CC[C@@]21C | inactive | 
24 | CON=C1C[C@]2(C[C@@H]3C[C@@H](C/C=C(\C)C[C@@H](C)/C=C/C=C4\CO[C@@H]5[C@H](O)C(C)=C[C@@H](C(=O)O3)[C@]45O)O2)O[C@H](/C(C)=C/C(C)C)[C@H]1C | inactive | 
25 | CN[C@@H]1[C@@H](O)[C@@H](O[C@@H]2[C@@H](O)[C@H](OC3O[C@H](CN)[C@@H](O)[C@H](O)[C@H]3O)[C@@H](N)C[C@H]2NC(=O)[C@@H](O)CN)OC[C@]1(C)O (stereo partly specified) | inactive | 
26 | CCC(=O)O[C@@H](OP(=O)(CCCCc1ccccc1)CC(=O)N1C[C@H](C2CCCCC2)C[C@H]1C(=O)O)C(C)C (stereo partly specified) |  | inactive [at 11.4 µM]
27 | CC[C@@H]1CCN[C@H](C(=O)N[C@@H]([C@H]2O[C@H](SC)[C@H](O)[C@@H](O)[C@H]2O)[C@H](C)Cl)C1 | inactive | 
28 | O=C(O)C(O)[C@H](O)[C@H](O)[C@H](O)[C@H](O)CO (stereo partly specified) | inactive | 
29 | Cc1c(C)c2c(c(C)c1OC(=O)CCC(=O)O)CC[C@@](C)(CCC[C@H](C)CCC[C@H](C)CCCC(C)C)O2 | inactive | 
30 | COc1nc2ccc(Br)cc2cc1[C@@H](c1ccccc1)[C@@](O)(CCN(C)C)c1cccc2ccccc12 | inactive | 
31 | CC[N+](CC)(CC)CCC(O)(c1ccccc1)C1CCCCC1 (stereo unspecified) | inactive | 
32 | CCCCN(CCCC)C(=S)[S-].CCCCN(CCCC)C(=S)[S-].[Zn+2] | inactive | 
33 | C=Cc1c(C)c2cc3nc(c(CC(=O)N[C@@H](CC(=O)O)C(=O)O)c4nc(cc5[nH]c(cc1[nH]2)c(C)c5CC)C(C)=C4C(=O)O)[C@@H](CCC(=O)O)[C@@H]3C | inactive | 
34 | CCCCCCCCCCCCCCCCCC(=O)NCCCC[C@H](NC(=O)CC[C@@H](NC(=O)[C@H](C)NC(=O)[C@@H](C)O[C@H]1[C@H](O)[C@@H](CO)OC(O)[C@@H]1NC(C)=O)C(N)=O)C(=O)O (stereo partly specified) | inactive | 
35 | CC#CCC(C)[C@H](O)/C=C/[C@@H]1[C@H]2C/C(=C/CCCC(=O)O)C[C@H]2C[C@H]1O (stereo partly specified) | inactive | 
36 | CC(C)(C)C(=O)OCOC(=O)[C@@H]1N2C(=O)[C@@H](N=CN3CCCCCC3)[C@H]2SC1(C)C | inactive | 
